High-throughput results (PubChem BioAssay)
In the library only some 3.2% were active in any assay of this set; here they are far more common.
PriA SSB inh – inhibitors of Klebsiella pneumoniae PriA binding to SSB C-terminal tail, primary screen, biochemical, AlphaScreen; PriA–SSB C-terminal tail interaction (Klebsiella pneumoniae); AlphaScreen SSBct-PriA binding, biotinylated peptide; inhibition, % at 33 µM; hit rate 0.6% among 430,000; AID 1272365, 2023; in the data active means inhibition mostly above about 37%, no sharp cut-off; inactive means mostly below about 20%
Mtb UGM inh – M. tuberculosis UGM enzyme inhibitors, primary screen, biochemical, fluorescence polarization, single point; purified UGM, fluorescence polarization probe displacement; inhibition, % at 10 µM; hit rate 0.06% among 320,000; in the data active means inhibition above about 10%, passing the limit was not always enough
Target sequence (P9WIQ1 whole entry, looked up): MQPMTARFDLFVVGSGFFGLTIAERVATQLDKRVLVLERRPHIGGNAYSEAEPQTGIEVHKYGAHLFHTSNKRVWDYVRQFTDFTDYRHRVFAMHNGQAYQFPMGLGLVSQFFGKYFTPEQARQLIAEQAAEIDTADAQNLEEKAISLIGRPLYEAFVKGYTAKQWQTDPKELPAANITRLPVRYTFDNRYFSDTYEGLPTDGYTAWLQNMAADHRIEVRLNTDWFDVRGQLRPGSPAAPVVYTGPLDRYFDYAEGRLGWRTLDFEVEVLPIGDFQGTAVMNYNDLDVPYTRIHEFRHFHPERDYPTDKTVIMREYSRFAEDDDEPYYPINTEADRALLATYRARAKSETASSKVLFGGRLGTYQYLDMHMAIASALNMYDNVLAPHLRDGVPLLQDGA
Mtb bLac sens – beta-lactam sensitization of Mtb H37Rv, H37Rv; M. tuberculosis H37Rv growth with meropenem, percent inhibition; inhibition, % at 25 µM; hit rate 0.27% among 330,000; AID 434955, 2010; call rule not given here;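 further: growth measured after seven days incubation then overnight dye step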
Rv3671c inh – Rv3671c serine protease inhibitors, primary screen, biochemical, fluorescence polarization, M. tuberculosis H37Rv; P9WHR9; inhibition, % at 5.96 µM; hit rate 0.048% among 320,000; AID 2606, 2010; in the data active means inhibition above about 38%;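 further: extracellular domain of Rv3671c used as enzyme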
Mtb FBA inh – Mtb FBA enzyme inhibitors, primary screen, biochemical, fluorescence, strain H37Rv. Fructose-bisphosphate aldolase (Mycobacterium tuberculosis (strain ATCC 25618 / H37Rv)), …. purified M. tuberculosis FBA, fluorescence read-out. inhibition, % at 1 µM. hit rate 2.3% among 360,000. AID 588726, 2011; in the data active means inhibition above about 27%
GDH-TPI counter – GDH-TPI coupling enzyme inhibitors, primary screen, artefact control for M. tuberculosis FBA inhibitor project, biochemical, absorbance, full deck | GDH-TPI coupled enzyme counterscreen, NADH absorbance | inhibition, % at 4.8 µM | hit rate 1.2% among 360,000 | AID 588335, 2011; in the data active means inhibition above about 30%
Numbers stand for hits; n = inactive; x = no result given; + = active, no number.

SMILES	PriA SSB inh	Mtb UGM inh	Mtb bLac sens	Rv3671c inh	Mtb FBA inh	GDH-TPI counter
O=C(c1ccc2c(=O)n(-c3ccccc3)c(=O)[nH]c2c1)N1CCN(c2ccc(F)cc2)CC1	n	n	n	n	n	n
CC1(C)COc2cc(NC(=O)c3ccccc3C(F)(F)F)ccc2NC1=O	n	x	x	x	x	x
N#C/C(=C\c1cccs1)C(=O)NCc1ccccc1	n	n	n	n	n	n
CCOc1ccccc1NC(=O)CN1CCN(c2nccn2-c2cccc(Cl)c2)CC1	59	x	x	x	x	x
CCN(CC)S(=O)(=O)c1ccc(N/N=C/c2cccnc2)nc1	n	n	n	n	n	73
COc1ccc(/C=C(/C#N)C(=O)Nc2ccc(C)cc2C)cc1C(=O)O	n	n	n	n	n	54
COc1cccc(-c2nnc(-c3ccc(C)o3)o2)c1	n	n	n	n	179	n
O=C(c1ccc(-n2cccc2)cc1)N1CCS[C@H](c2ccccc2)CC1	35	x	x	x	x	x
Cn1nnnc1SCc1ccc(O)c2ncccc12	124	x	x	x	x	x
N#C/C(=C/c1ccc(CNS(=O)(=O)c2ccccc2)o1)C(=O)NCc1ccccc1	n	n	n	n	n	n
COc1cc(/C=N/NC(=O)/C(=C/c2ccccc2)CCO)ccc1O	x	n	n	n	n	39
Cc1csc(C(=O)NC(c2cccnc2)C2CCOCC2)c1 (centres undefined)	n	x	x	x	x	x
c1ccc(C2=NNC(=NCc3ccc4c(c3)OCO4)SC2)cc1	47	n	n	n	n	n
COc1c2ccoc2nc2c(OC)c(OCC(O)C(C)(C)O)ccc12 (centres undefined)	n	n	n	n	146	n
N#C/C(=C\c1cccs1)C(=O)NCc1cccnc1	n	n	n	n	n	36
Cc1csc(NC(=O)c2oc3ccccc3c2C)n1	n	n	n	n	n	n
CCOC(=O)CNC(=O)C1CN(C(=O)c2cnccn2)C1	n	x	x	x	x	x
CCOC(=O)Cc1cc(=O)n2[nH]c(-c3ccc(C)cc3)cc2n1	n	n	n	n	n	n
CCOCCCn1c(=N)c(C(=O)NCCN2CCOCC2)cc2c(=O)n3cccc(C)c3nc21	n	n	n	n	185.2	n
O=c1[nH]c(=O)n(Cc2ccco2)c(O)c1C=NN1CCCCC1	n	x	x	x	x	x
Cc1ccccc1-c1nc(C#N)c(N2CCN(c3ccccc3)CC2)o1	n	x	x	x	x	x
CCOc1ccccc1NC(=O)Cc1csc(NC(=O)C2CCC(=O)N2)n1 (centres undefined)	n	x	x	x	x	x
Fc1cccc(Cl)c1CSc1ncnc2ccccc12	n	x	x	x	x	x
COc1cc2c(cc1OC)C(c1ccc(Cl)cc1)=NCC2	n	n	n	n	n	n
O=Cc1c(Cl)nc2ccccn12	n	n	n	n	n	n
SMILES	PriA SSB inh	Mtb UGM inh	Mtb bLac sens	Rv3671c inh	Mtb FBA inh	GDH-TPI counter
CCCCn1c(N)c(N(CCOC)C(=O)CSCc2cccc(C)c2)c(=O)[nH]c1=O	49	n	n	n	n	n
C/C(C=Nn1cnnc1)=C\c1ccco1	n	x	x	x	x	x
CCOC(=O)/C(C#N)=C1\C=CN(C)C(C)=N1	n	n	n	n	n	41.7
COc1ccc(CCNc2cc(N3CCN(C(=O)c4ccc(C)cc4)CC3)ccc2[N+](=O)[O-])cc1OC	x	n	n	42.6	x	x
Cc1c(C(=O)Nc2nnc(C3CC3)s2)oc2ccccc12	n	n	n	n	n	n
CSc1ncccc1C(=O)NCc1ccnc(-c2ccco2)c1	n	x	x	x	x	x
COc1ccc(/C=C/C(=O)Nc2cc(S(=O)(=O)N3CCOCC3)ccc2OC)cc1	n	n	n	n	n	31
Cc1ccc(-c2nc3nc4ccccc4nc3n2Cc2ccco2)cc1	n	n	n	n	n	46
Cn1ccnc1SCc1ccc(O)c2ncccc12	128	x	x	x	x	x
O=C(CSc1ccc(-c2ccccn2)nn1)NCCc1ccccc1	81	x	x	x	x	x
O=C(c1ccc2nsnc2c1)N1Cc2cncnc2C1	n	x	x	x	x	x
CC(C)c1ccc(/C=C(/C#N)c2nc(-c3ccc(F)cc3)cs2)cc1	n	x	x	x	x	x
Cc1ccc(C)c(S(=O)(=O)N2CCN(Cc3cc4c(cc3O)OCO4)CC2)c1	41	n	n	n	n	n
O=C(CSc1ccc2nnc(-c3ccccn3)n2n1)NCc1ccco1	82	n	n	n	n	n
O=C1N/C(=N/S(=O)(=O)c2ccccc2)S/C1=C/c1cccnc1	x	n	n	n	n	33
CCCn1c2c(c(O)c(C(=O)NC)c1=O)CCCC2	n	n	n	n	n	n
Cc1nc2sccn2c(=O)c1NC(=O)C(c1ccccc1)c1ccccc1	n	x	x	x	x	x
COc1cccc(CNC(=O)C(=O)NCC(C)(O)CSC)c1 (centres undefined)	n	x	x	x	x	x
O=C1OCCN1C(=O)[C@H]1[C@H](c2ccc(Cl)cc2)C(c2ccccc2)=NN1c1ccc(Br)cc1	n	x	x	x	34	n
Nc1c(S(=O)(=O)c2cccs2)c2nc3ccccc3nc2n1N=Cc1cccc(O)c1	n	x	x	x	x	x
COc1ccc(NC(=O)CN2CCN(CC(=O)Nc3ccc(OC)c(OC)c3)CC2)cc1	n	n	n	n	n	n
O=C(O)c1cc(-n2cccn2)ccn1	75	x	x	x	x	x
O=C(Nc1ccc2nc(-c3cccs3)[nH]c2c1)c1ccco1	n	n	n	n	n	36
O=C(CN1C(=O)S/C(=C\c2ccc(F)cc2)C1=O)NC1C=CS(=O)(=O)C1 (centres undefined)	n	n	n	n	n	33
CCCNC(=O)C(=O)Nc1c(O)c2ccccc2[nH]c1=O	n	x	x	x	x	x
SMILES	PriA SSB inh	Mtb UGM inh	Mtb bLac sens	Rv3671c inh	Mtb FBA inh	GDH-TPI counter
CC(C)(C)C1=Nn2c(nnc2-c2ccccc2F)SC1	n	n	x	n	n	n
CCN(CC)c1ccc2c(c1)oc(=O)c1c(Cl)cc(=O)oc12	n	n	n	n	n	35
Cn1c(=O)c2cc(C(=O)O)c(=O)n(C)c2n(C)c1=O	n	x	x	x	x	x
O=C(NCCc1cccs1)c1ccc(-n2cncn2)nn1	n	x	x	x	x	x
Cn1c(=O)c2cc(NC(=O)OCCF)ccc2n1Cc1cccc(C(F)(F)F)c1	x	x	x	x	183.1	n
Cc1cc(C)cc(-n2nc3c(c2NC(=O)CSCc2ccccc2)CSC3)c1	n	x	x	x	x	x
COC(=O)C(C)Oc1ccc2c3c(c(=O)oc2c1)CCCCC3 (centres undefined)	n	n	n	n	146	n
